Screening data (PubChem BioAssay)
Tb PFK block: blocks T. brucei phosphofructokinase; O15648; Potency, µM (highest dose often 57.5 µM), for the others: at the top dose activity, negative = inhibition, usual class: inhibitors; T. brucei PFK, ADP-Glo luminescence; AID 485367; 330,000 compounds, 0.17% hits;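 note: potency is the fitted concentration of half-maximal effect; 0% = uninhibited 1x PFK enzyme wells and -100% = no-enzyme wells; nearly all actives have a fitted effect of over 60% in size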
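1.25 nM PFK with 0.5 mM F6P and 0.1 mM ATP in 0.1 M TEA pH 8.0, 5 mM MgCl2, incubated 45 min at room temperature; ADP measured by ADP-Glo luminescence; compounds titrated up to 57 uM.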
PI5P4Ka inh: inhibitors of human PI5P4K alpha; PI5P4Kalpha enzyme, ADP-Glo luminescence, 60 min; active compounds read low; 330,000 compounds, 1.2% hits; max response, %; active = max response of -50% or lower; inconclusive = between -30% and -50%; inactive = -30% or higher; note: value at the top dose of about 77 µM
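ADP-Glo luminescence end-point after a 60 min room-temperature kinase reaction. PI5P4Kalpha and substrate in HEPES pH 7.4 buffer with EGTA, 0.1% CHAPS and 5% DMSO; ATP at 5 microM final.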
PI4K2A inh: blocks human PI4K2A kinase activity. Q9BTU6. AID 1346378. purified PI4K2A, ADP-Glo luminescence, 1 h; active compounds read low. 420,000 compounds, 0.13% hits. activity change, negative = inhibition, % at 76.9 µM; in the data active = activity change below about -50%; inconclusive = mostly about -30% to -49%;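 note: -100% = wells without enzyme as full effect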
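ADP-Glo luminescence measured ADP generated by PI4K2A enzyme (4 ug/mL before mixing) with 1.2 mM PI substrate (pre-mix) and 300 microM ATP (pre-mix). Tris pH7.5 buffer with MgCl2, Triton X-100; 1 h reaction at ambient temperature.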
Pin1 inh: human Pin1 inhibition | Q13526 | Pin1 FP peptide displacement, HiFluor488, 10 min | Potency, µM (series often up to 115 µM), inactives show at the top dose activity, negative = inhibition, usual class: inhibitors | 390,000 compounds, 0.009% hits | AID 504891; active = well fitted inhibition curve with a large enough effect in the polarisation, with a control signal flat, not every such curve was filed as active; inconclusive = small, poorly fitted or top-dose-only effect, or effect the other way, or a change in a side signal; inactive = no such curve, though single readings can be large or run the other way; the % refers to the polarisation; note: potency is the fitted concentration of half-maximal effect
Tb PGK inh: blocks T. brucei phosphoglycerate kinase; PGK/GAPDH coupled, Kinase-Glo luminescence, 60 min; AID 602233; P07378; Potency, µM (titrated, usually from 57.5 µM), inactives show at the highest dose activity change, negative = inhibition, usual class: inhibitors; 380,000 compounds, 0.043% hits; note: potency is the fitted concentration of half-maximal effect; nearly all actives have a fitted effect of over 60% in size
Target sequence (P07378 whole entry, looked up): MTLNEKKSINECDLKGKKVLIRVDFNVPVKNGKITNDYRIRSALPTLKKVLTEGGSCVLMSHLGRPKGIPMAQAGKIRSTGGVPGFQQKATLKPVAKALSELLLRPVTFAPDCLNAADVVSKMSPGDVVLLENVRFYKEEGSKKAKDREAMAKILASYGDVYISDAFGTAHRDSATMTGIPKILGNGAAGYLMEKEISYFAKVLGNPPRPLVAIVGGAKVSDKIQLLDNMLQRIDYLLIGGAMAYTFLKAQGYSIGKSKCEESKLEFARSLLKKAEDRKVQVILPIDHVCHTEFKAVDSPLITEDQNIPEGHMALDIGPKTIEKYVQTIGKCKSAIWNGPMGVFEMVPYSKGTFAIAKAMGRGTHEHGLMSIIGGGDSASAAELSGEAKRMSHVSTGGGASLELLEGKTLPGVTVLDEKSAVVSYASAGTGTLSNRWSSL
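Luminescent ATP detection (Kinase-Glo Plus) follows a 60-minute room-temperature incubation, with wells lacking PGK as controls. Buffer: 100 mM TEA (pH 7.6), 5 mM MgCl2, 0.01% Tween-20. Coupling enzyme GAPDH (100 nM final) supplies unstable 1,3-BPG in-well.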
* marks the source's active call; other numbers are inactive results; i = inactive; ? = inconclusive; / = no result given. This is one part of a sample in which hits are shown more often than they occur. Unless noted, calls come from the whole dose curve; as a rule, active = well fitted curve in the direction sought with a large enough effect; inconclusive = small, poorly fitted or top-dose-only effect, or another doubt; inactive = no such curve, though single readings can be large; an effect the other way counts as inactive or inconclusive. Unless noted, % is set by controls: 0 for no effect and ±100 for the full control effect.

SMILES	Tb PFK block	PI5P4Ka inh	PI4K2A inh	Pin1 inh	Tb PGK inh
CCC(=O)OC1(C)C(=O)C=C2C=C(c3ccsc3)OC=C2C1=O (stereo not drawn)	-3%	-73*	-20	-4%	-12%
CN(C)CCCOC1(Cc2ccccc2)CCCCCC1	/	/	3	/	/
O=C1CSC(=Nc2ccc(Cl)cc2)N1Cc1ccco1	-6%	5	-8	4%	-9%
C=CCn1c(SCC(=O)NC(=O)NCc2ccco2)nc2sc(CC)cc2c1=O	?	-50*	-13	?	-15%
Cc1ccc(C(=O)CSc2nnc(-c3ccco3)n2Cc2ccccc2)cc1	0%	-51*	-3	6%	5%
CCN(CC(=O)Nc1ccc(NC(C)=O)cc1)C(=O)c1cc2c(s1)CCCCC2	-6%	5	0	-4%	1%
CC1(NC(=O)/C=C/c2nc3ccccc3s2)CCS(=O)(=O)C1 (stereo not drawn)	0%	-56*	-19	-9%	-5%
Cc1cc2c(s1)c1cnn(Cc3ccc(OC(F)F)cc3)c(=O)c1n2C	/	/	/	-1%	/
O=c1[nH]c(/C=C/c2cccnc2)c([N+](=O)[O-])c(=O)[nH]1	1%	-65*	?	0%	-9%
CC(NC(CCc1ccccc1)C(=O)O)C(=O)N1C(=O)N(C)CC1C(=O)O (stereo not drawn)	/	/	-8	/	/
Cc1cc2c(s1)c1cnn(Cc3c(F)cccc3F)c(=O)c1n2C	/	/	/	13%	/
Cc1ccc(/C=C/C(=O)NCC2COc3ccccc3O2)o1 (stereo not drawn)	-18%	-70*	3	21%	0%
CCn1c(Cc2cccs2)nnc1SCC(=O)Nc1cccc2ccccc12	/	/	1	/	/
Oc1ccc(/C=N/Nc2nccnc2Cl)c(O)c1	-20%	-9	-67*	-3%	?
NC(=O)C1CCN(c2nccc(-c3ccc(Br)cc3)n2)CC1	/	/	/	2%	/
C=CCOc1ccc(/C=C\c2nc(O)c([N+](=O)[O-])c(=O)[nH]2)cc1OCC	7%	-55*	-7	-4%	/
COc1ccc(CNC(=O)c2ccccc2NC(=O)C2=C(C)OCCS2)cc1	/	-1	3	/	-10%
O=S(=O)(O)c1cc(Cl)cc(N=Nc2ccc(O)cc2O)c1O	/	-98*	-18	?	?
COc1ccc(NC(=O)NC(C)(C(F)(F)F)C(F)(F)F)cc1	2%	?	1	1%	-9%
CCSc1nnc(N2C(=O)c3ccc(C(=O)c4ccc(C(=O)O)cc4)cc3C2=O)s1	11%	-85*	-9	-14%	-6%
O=C(CCN1CCN(c2ccccc2)CC1)N/N=C/c1ccc(O)c(O)c1O	-28%	-69*	-19	/	-22%
O=C(NCc1ccc(F)c(F)c1)C1CCCN(c2nc3ccccc3o2)C1 (stereo not drawn)	/	/	-2	/	/
Nc1nc2ccc([N+](=O)[O-])c(N)c2s1	-11%	-58*	-4	?	-5%
CCOc1cc(C2C(C#N)=C(N)OC3=C2C(=O)CC(C)(C)C3)cc([N+](=O)[O-])c1O (stereo not drawn)	-2%	3	-11	-9%	i
Cc1cc2c(s1)c1cnn(Cc3cccc(Cl)c3F)c(=O)c1n2C	/	/	/	16%	/
SMILES	Tb PFK block	PI5P4Ka inh	PI4K2A inh	Pin1 inh	Tb PGK inh
COc1ccc(N/C=C2\CCc3ccccc3C2=O)cc1	-20%	?	-66*	?	?
O=C(Nc1nc2ncccn2c1-c1ccc(F)c(F)c1)C1CC1	/	/	3	/	/
O=C(COC(=O)c1cccnc1Cl)c1ccccc1	1%	/	-71*	-2%	-2%
Cc1cc(C(=O)N/N=C/c2ccc(O)c(O)c2O)c(C)n1-c1ccccc1	?	-62*	-11	-1%	-8%
Oc1ccc(/C=N/n2c(-c3ccccc3)n[nH]c2=S)cc1Br	-9%	-53*	2	3%	-8%
N#C/C(=C\c1ccc[nH]1)C(=O)Nc1ccccc1[N+](=O)[O-]	?	-65*	-28	?	-18%
O=C1c2ccccc2C(=Cc2cccnc2)c2ccccc21	/	-54*	-6	/	i
COC(=O)[C@@]12CCCCC3=C1N(CCC3)C(=O)[C@H]2CC(=O)NCc1ccc(C)o1	/	/	-6	/	/
